According to the supplement of paper PMC6555819:

Key:
Experiment in all cases: PBM binding z-score (relative to random genomic background probes); higher = stronger binding; sequences stand for … in GC…GCGATTGACAGCGTAGAATGAAGG
[1] = tested on: RARb homodimer (NR concentration 270 nM)
In short: (§1)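 Each nuclear receptor dimer, without ligand, was incubated for 1 h on custom Agilent 4×180K protein-binding microarrays. Binding was detected with antibodies against each partner (one per run), and scanned fluorescence was regression-normalized. The binding z-scores are referenced to random human genomic background probes.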

[2] = tested on: RARg:RXRa (NR concentration 270 nM, RXRa partner concentration 90 nM)
In short: as §1

[3] = tested on: RARg homodimer (NR concentration 270 nM)
In short: as §1

[4] = tested on: RXRa DBDmut IVT, anti-RXR (DBD mutation: RXRa K156A/R161A, NR concentration 90 nM)
In short: as §1

[5] = tested on: RXRa homodimer (NR concentration 180 nM)
In short: as §1

[6] = tested on: THRa:RXRa (NR concentration 90 nM, RXRa partner concentration 90 nM)
In short: as §1

[7] = tested on: THRa homodimer (NR concentration 90 nM)
In short: as §1

[8] = tested on: VDR homodimer (NR concentration 270 nM)
In short: as §1

Row | Sequence | PBM binding z-score [1] | PBM binding z-score [2] | PBM binding z-score [3] | PBM binding z-score [4] | PBM binding z-score [5] | PBM binding z-score [6] | PBM binding z-score [7] | PBM binding z-score [8]
1 | CGTCAAAGTTCAACTAAGATAACGTAAAGCACGC | 3.75 | 5.82 | 6.58 | 4.65 | 5.25 | 2.98 | 0.329 | 3.75
2 | CGTTCAAGGTCAATGCTAGGTCAGTGAAAGCATT | 4.78 | 7.74 | 7.18 | 4.09 | 5.88 | 4.72 | 3.33 | 3.44
3 | ATATGTAGGTTAGCTGGGGTCATCCAGACTAGGC | 4.24 | 4.41 | 3.52 | 1.31 | 5.97 | 5.2 | 3.24 | 4.34
4 | CAAACTAGGCCACAGAGGTCAAAGTCCGTGCGTA | 4.87 | 5.71 | 4.91 | 2.16 | 6.16 | 3.95 | 1.62 | 4.03
5 | TAGCCTAGGTCATGGGCCAGAATACCACGCGAAC | 2.86 | 4.27 | 4.29 | 0.064 | 3.81 | 2.89 | 1.07 | -0.109
6 | CGAACTAGGTCATTGATAGGACAGTGAATAGTAA | 2.83 | 4.58 | 4.22 | 2.29 | 2.34 | 2.61 | 0.97 | 1.35
7 | TTACTAAGGTGAAGGTCGTTGATCCCTCTGTAGA | 1.96 | 1.85 | 1.21 | 0.794 | 2.31 | 3.16 | 1.98 | 1.11
8 | TCATATAGGTAGATGCTAGGTGAAAGTCCGATCT | 0.362 | 0.127 | 0.207 | 1.14 | 0.611 | 0.969 | 0.547 | 0.276
9 | CGTCAAAGTTCAACTAAGGTAACGTAGAGCACGC | 4.06 | 6.15 | 6.74 | 4.65 | 5.34 | 5.11 | 1.86 | 3.92
10 | TCTGCAAGGTCAGTTGGTCAGCTAACGAGCTGCC | 3.59 | 4.63 | 5.16 | 2.42 | 2.78 | 3.02 | 0.921 | 1.12
11 | AAAGACAGGTGATGAAGGTAACTCAGGCTATCAT | 0.516 | 0.231 | 0.563 | -0.304 | 0.572 | 1.23 | 0.466 | 0.111
12 | CCGACTGGGGCATAAGGTAACCATAAGCCAGCCC | 0.572 | 0.385 | 0.436 | -0.779 | 0.252 | 1.72 | 1.34 | -0.312
13 | CCGACTGGGGCAAAGGTAACCATACTCAGTACGA | 0.873 | 1.28 | 0.824 | -0.208 | 1.19 | 0.563 | -0.249 | -0.353
14 | TGAATGAGATTAAAGATCAGGGAACGTGGCGTCG | -0.824 | -0.0861 | 0.247 | -1.09 | 0.253 | -0.316 | -0.698 | -0.27
15 | CGAACTAGGTCACAACAGGACAGTGAAGGATGAT | 3.02 | 4.09 | 4.79 | 1.63 | 2.91 | 4.09 | 1.16 | 0.27
16 | ACTATTAGTTGAGACGAGGGCAACAGATAGGTTG | 1.17 | 0.793 | 0.969 | 0.472 | 0.663 | 2.42 | 0.255 | 1.15
17 | ATCTCTAGGTAAAGCTAGTTCAGTGAATGCAAAT | 0.208 | 0.0635 | 0.23 | -0.0872 | 0.134 | 1.15 | 0.00789 | 0.525
18 | ATCTCTAGGTAATACTCAGTTCAGTGAAGAACGC | 1.14 | 0.732 | 0.671 | 0.98 | 0.582 | 1.37 | 1.33 | 1.89
19 | CAGACAGGGTCAGCTAGGCCAGAGTAGGGACGGC | 3.06 | 4.3 | 4.64 | 1.59 | 4.42 | 3.01 | 0.505 | 0.912
20 | AGAATGAGGTTATACGTGGATCAGGGAAGAAAGT | 1.08 | 1.69 | 0.925 | 1.84 | 2.1 | 2.48 | 1.1 | 1.21
21 | CAATCTAGGTCAAGAGGTCAAAGTCCGCTTCCCG | 5.66 | 8.19 | 7.48 | 2.79 | 8.19 | 4.5 | 2.95 | 5.19
22 | ACAGCCAGGTGATGAAGGTAACTCAGGCTATCAT | -0.0957 | -0.0664 | 0.0616 | -0.658 | 0.21 | 1.1 | 0.166 | -0.584
23 | CAAACTAGGTCAAGAGGTCAGAGTCCGCTTCCCG | 5.42 | 7.29 | 7.22 | 2.53 | 6.9 | 3.88 | 2.15 | 3.34
24 | GCATATAGTTAATACAAGGTGAAAGTCCGATTGT | 0.847 | 0.222 | 0.365 | 0.966 | 0.312 | 2.89 | 1.18 | -0.0676
25 | TTACCAAGGTGAAACGTCGTTGATGCACGCCTTG | 0.238 | 0.69 | 0.555 | 0.0137 | 1.01 | 1.59 | 0.421 | -0.415
26 | TCGTGTAGATCAATAGAGGTTAAGAAAGTGCGCT | 1.47 | 0.551 | 0.428 | 0.621 | 1.23 | 2.09 | -0.291 | 0.428

Row | Sequence | PBM binding z-score [1] | PBM binding z-score [2] | PBM binding z-score [3] | PBM binding z-score [4] | PBM binding z-score [5] | PBM binding z-score [6] | PBM binding z-score [7] | PBM binding z-score [8]
27 | ATCGAGAGGTCGAAGGTGAGTATACCCACCCGAA | 1.46 | 3.28 | 2.62 | 1.02 | 4.3 | 1.82 | -0.366 | 0.783
28 | CCTTTTAGTTGACCATAAGGGCAACCGAAGCTCG | 2.13 | 1.55 | 1.08 | 0.818 | 0.506 | 1.8 | 1.51 | 0.92
29 | AGAACGAGGGCACGCTGAGTTGATATCAGAGTAG | 1.18 | 2.05 | 2.32 | 2.08 | 1.32 | 1.89 | -0.269 | 1.71
30 | CCTTACGGGTCAAGGTTATAGTACGGGTGGTACG | 3.37 | 4.78 | 4.42 | 1.09 | 5.14 | 3.08 | 1 | 1.71
31 | CCGACTGGGGCAGAAAAGTTACCATACCATCCGG | -0.232 | -0.197 | 0.109 | -0.438 | -0.0105 | -0.43 | -0.509 | -0.39
32 | CCAGACATGTGAAAGGTAACTCAGTCTGGTACGC | 0.0662 | 0.308 | 0.362 | 0.289 | 0.767 | 0.162 | -0.146 | 0.204
33 | CGACCTAGGTCAGAACAGGACAGTGAAGGATGAT | 2.62 | 3.3 | 4.04 | 0.773 | 2.21 | 3.83 | 0.505 | 0.303
34 | CGTCCAAGGTCAATGGTAGGTCAGTGAAAGCATT | 5.21 | 7.79 | 6.78 | 3.44 | 5.41 | 4.33 | 2.72 | 2.73
35 | CCTGCTAGGTTAATGGTCAGCTAAAGCAGCTCGC | 0.863 | 0.422 | 0.563 | 0.452 | 0.173 | 0.215 | -0.284 | -0.175
36 | CAAACTAGGTCACAGCGGTCAAAGTCCGTGCGTA | 4.53 | 5.19 | 5.77 | 1.84 | 3.87 | 3.66 | 1.74 | 2.57
37 | GCATATAGGTAATACAAGGTGAAAGTGCGATTGT | 0.903 | 0.659 | 0.584 | 0.39 | 0.992 | 4.13 | 1.19 | 0.133
38 | AGAATGAGGTTATACGTAGATCAGCGAAGAAAGT | 0.428 | 1.76 | 0.909 | 1.41 | 2.13 | 1.99 | 0.0645 | 0.803
39 | ATATGTAGGGTACATCCGGGTCATTCAGGCTATG | 2.84 | 2.44 | 1.86 | 2.66 | 2.64 | 3.83 | 2.45 | 5.83
40 | AGAATGTGGTTATTAAGATCAGGGAATTGCGGTC | 0.199 | -0.113 | 0.223 | -0.0893 | 0.0791 | 0.147 | 0.17 | 0.201
41 | TCGAGTAGGTTAGTCGGGGCATTCATCCAACATA | 0.534 | -0.0149 | 0.214 | 0.518 | 0.053 | 1.19 | 0.047 | 0.435
42 | TCGAGTAGGTTTGGGGCATTCAGAATGGCGTCGA | 0.408 | -0.658 | -0.913 | 0.194 | -0.158 | 0.0533 | 0.0117 | -0.0123
43 | ATATGTAGGTTACATCCGGGTCATTAAGGCTATG | 3.03 | 3.68 | 2.19 | 1.31 | 3.15 | 3.75 | 2.8 | 2.89
44 | CCAGACAGCTGAGAAGGTAACTCAGCCTCGATTA | -0.378 | -0.436 | -0.0751 | -0.0865 | -0.206 | -0.157 | -0.306 | -0.494
45 | GGAACGAGGGCTAGTTGATAGCAGAGTTTGATGG | -0.317 | -0.308 | -0.0732 | 0.278 | -0.467 | -0.749 | -1.03 | -0.367
46 | GCTCCTAGGTCAGGTTGGTCAGCTAACGGGTACG | 3.18 | 2.91 | 3.46 | 0.888 | 1.47 | 2.27 | 1.22 | 0.591
47 | AGAATGAGGTTATACGTAGATCAGGGTAGAAAGT | 1.33 | 1.82 | 1.34 | 1.81 | 2.24 | 2.42 | 0.874 | 1.21
48 | CCTGCTAGGTCAATGGTTAGCTAAAGCAGCTCGC | 2.6 | 3.3 | 3.9 | 1.65 | 1.78 | 2.11 | 0.48 | -0.158
49 | ACAGACAGGTGATGAACGTAACTCAGGCTATCAT | 0.0133 | 0.303 | 0.489 | 0.0589 | 0.363 | 0.000937 | -0.114 | -0.513
50 | GCTGCTAGGTCAACTGATGGTCGGCTAAAGCTCG | 3.67 | 4.74 | 5.56 | 1.82 | 2.91 | 3.09 | 0.97 | 0.148
51 | TCATATAGGTAAACCGGTGAAAGTCCGTAAGTTA | 0.357 | 0.195 | 0.0982 | 1.45 | 0.746 | 0.262 | 0.203 | 0.541
52 | TCATATAGATAAATGCTAGGTGAAAGTCCGATCT | 0.00895 | 0.12 | 0.317 | 1.66 | 0.786 | 0.626 | 0.378 | 0.203
